Test results from publication PMC4552634, “A New Set of Chemical Starting Points with Plasmodium falciparum Transmission-Blocking Potential for Antimalarial Drug Discovery” (PLoS ONE, 2015).
About 3,200 (25%) of roughly 13,000 compounds showed an effect of 50% or more. The list shows a part of the results.

Tested on: P. falciparum stage V gametocytes
Set-up: BacTiter-Glo ATP luminescence viability of purified stage V gametocytes in 384-well plates, per cent inhibition versus DMSO
Details: 48 h, 5 µM; inhibitor

Row | Structure (SMILES) | % Inhibition [%]
1 | O=C(/C=C/c1ccc(Cl)c(Cl)c1)NCC1CCC(N2CCC(c3c[nH]c4ccccc34)CC2)CC1 (stereo not drawn) [TCMDC-139676] | 103.8
2 | Cc1c2ccncc2c(C)c2c1[nH]c1ccccc12 [TCMDC-125546] | -37.29
3 | Nc1ncc(-c2ccc(Cl)c(Cl)c2)c(N)n1 [TCMDC-138994] | 6.577
4 | Cn1cc(C(=O)Nc2cccc(-c3cccc(-c4nc5ccccc5[nH]4)c3)c2)n(C)c1=O [TCMDC-137135] | -5.62
5 | CN1CCC(NCc2cccc(-c3ccc(S(=O)(=O)NCCN4CCCC4)s3)c2)CC1 [TCMDC-132218] | 98.17
6 | Cn1cc(Br)c(-c2cccc(Nc3ccnc4cc(-c5nccs5)ccc34)c2)n1 [TCMDC-138333] | 50.96
7 | N#Cc1c(N2CCN(c3ccc(F)cc3)CC2)nc(N)c2c(N)nc3c(c12)CC(=O)N3C1CC1 [TCMDC-124490] | 43.84
8 | Cl.OCCNc1nc(Nc2cccc(O)c2)nc2ccccc12 [TCMDC-123747] | -37.65
9 | C#CCNCc1ccc(-c2ccc(-c3nc4cc(C(F)(F)F)ccc4[nH]3)s2)cc1.O=C(O)C(F)(F)F [TCMDC-132805] | -48.9
10 | Clc1cccc(Nc2ccc3c(N4CCCCC4)ncnc3n2)c1 [TCMDC-134937] | 52.12
11 | O=C(Nc1cccc(CN2CCN(C(=O)c3cccs3)CC2)c1)c1cccs1 [TCMDC-136329] | 33.24
12 | O=C1NC(=O)C(c2cccc(NC(=O)c3ccncc3)c2)=C1c1ccccc1 [TCMDC-140924] | 2.839
13 | Clc1ccccc1/C=C/c1cncnc1Nc1ccc2nc(Cc3ccccc3)[nH]c2c1 [TCMDC-138659] | 0.669
14 | Cc1nc(-c2cccc(Nc3nccc(NCC(O)c4cccc(C(F)(F)F)c4)n3)c2)cs1 (stereo not drawn) [TCMDC-136581] | -55.32
15 | Cc1ccc(C)c(NC(=O)Nc2ccc(C)c(-c3ccc(C(=O)Nc4ccncc4)cc3)c2)c1 [TCMDC-133703] | -9.34
16 | O=C(Nc1ccc(-c2nc3ccccc3[nH]2)cc1)c1cccc(S(=O)(=O)N2CCCC2)c1 [TCMDC-125262] | -9.526
17 | O=C(NCCCCN1CCC(c2ccc(Br)cc2)CC1)c1ccc(NC(=O)c2ccc(Cl)cc2)cc1 [TCMDC-138347] | 1.75
18 | COc1ccc2c(c1)CC(NCc1ccc(-c3ccc4nc[nH]c4c3)cc1)C2 (stereo not drawn) [TCMDC-133483] | 36.76
19 | O=S1(=O)NCc2ccc(Nc3nccc(Nc4ccc5c(cnn5Cc5ccccc5)c4)n3)cc21 [TCMDC-138840] | -68.79
20 | Cc1[nH]nc2cc(Nc3nccc(Nc4ccc(Oc5ccccc5)cc4)n3)ccc12 [TCMDC-138573] | 32.4
21 | CC(C)(C)c1ccc(CN2CCC(CNC(=O)c3cc(-c4cccc(Cl)c4)cs3)C2)cc1 (stereo not drawn) [TCMDC-134446] | 98.88
22 | CCN(CCNc1nc(NCCc2cnc[nH]2)nc(N(CCC#N)Cc2ccccc2)n1)c1cccc(C)c1 [TCMDC-139258] | -10.46

Row | Structure (SMILES) | % Inhibition [%]
23 | CC[C@H]1CN2CC[C@H]1C[C@H]2[C@H](O)c1cc(-c2ccc(F)cc2C)nc2ccc(OC)cc12 [TCMDC-141197] | 26.99
24 | CCCC(CNCc1cccc(OC(F)(F)C(F)F)c1)CNc1cc(=O)c2ccccc2[nH]1 (stereo not drawn) [TCMDC-139430] | -8.212
25 | CCNC(=O)c1ccc(-n2nc(C)cc2-c2ccccc2)cc1 [TCMDC-124440] | -33.35
26 | COc1ccc(NC(=O)c2ccc(-c3ccc(-c4cccnc4)cc3)c(C)c2)cc1OCCN(C)C [TCMDC-138989] | 38.05
27 | N#Cc1cccc(CN2CCCN(c3ccc(NC(=O)c4cccs4)cc3)CC2)c1 [TCMDC-134987] | -14.58
28 | O=C(Nc1ccccc1)N(Cc1ccc(-c2ccc(CNC3CCCC3)cc2)cc1)C1CCN(Cc2ccccc2)CC1 [TCMDC-140602] | 100.4
29 | NCCCNc1ccnc2cc(Cl)ccc12 [TCMDC-123921] | 17.37
30 | COc1cccc(CNC(=O)NC2CCN(c3ccnc(Nc4cc(OC)c(OC)c(OC)c4)n3)C2)c1 (stereo not drawn) [TCMDC-133628] | 38.97
31 | CC(Cc1ccc(CNC(=O)c2ccc(CC(C)NCCc3cccc(Cl)c3)cc2)cc1)NCCc1cccc(Cl)c1 (stereo not drawn) [TCMDC-139659] | 108.3
32 | N#Cc1ccc(-c2ccc(C(=O)NCCCCN3CCC(n4cnc5ccccc54)CC3)cc2)cc1 [TCMDC-138796] | -25.18
33 | CN(C)C(CNC(=O)c1cc(-c2ccncc2)c(-c2ccc(Cl)c(O)c2)o1)c1ccccc1 (stereo not drawn) [TCMDC-135438] | -15.77
34 | COc1cc(N(C)Cc2cnc3nc(N)nc(N)c3n2)cc(OC)c1OC [TCMDC-137363] | 43.25
35 | CC1(C)N=C(NC(=O)c2ccc([N+](=O)[O-])cc2)N=C(N)N1OCc1ccc2ccccc2c1 [TCMDC-131580] | 48.26
36 | COc1ccc2nccc([C@@H](O)CN3CCC(NC(=O)c4ccc5cc[nH]c5c4)CC3)c2c1 [TCMDC-140743] | -6.563
37 | CC1(C)N=C(NC(=O)Nc2ccc([N+](=O)[O-])cc2)N=C(N)N1OCc1cccc2ccccc12 [TCMDC-131582] | 35.05
38 | Cc1nc(-c2ccc3c(c2)CCN(CCC2CCC(NC(=O)c4cc5cccc(Cl)c5[nH]4)CC2)CC3)no1 (stereo not drawn) [TCMDC-140071] | -33.37
39 | Cc1cc(C(=O)OCC(N)=O)c(C)n1-c1ccc(F)cc1 [TCMDC-123812] | -34.47
40 | CC(C)Cn1c(Sc2ccc(C#N)c([N+](=O)[O-])c2)nnc1-c1ccc(N(C)C)cc1 [TCMDC-135612] | 35.05
41 | COc1ccc(-c2cc3nc4c(c(NCCCn5ccnc5)n3n2)CCCC4)cc1 [TCMDC-124389] | -21.29
42 | CCCCCCn1c(Sc2ccc(C#N)c([N+](=O)[O-])c2)nnc1-c1cccs1 [TCMDC-135586] | 11.04
43 | Nc1nc(N)c2nc(C3CC=CCC3)c(N)nc2n1 (stereo not drawn) [TCMDC-141989] | 6.679
44 | O=c1c(Br)c(C(F)(F)F)[nH]c2ccc(Oc3ccccc3)cc12 [TCMDC-135798] | -15.2

Row | Structure (SMILES) | % Inhibition [%]
45 | CCCCN(C(=O)c1ccccc1Cl)c1nnc(-c2ccccc2C)s1 [TCMDC-125120] | -1.012
46 | C/C=C/COc1ccc2ccccc2c1CNCCCCCCCCNCc1c(OC/C=C/C)ccc2ccccc12 [TCMDC-137844] | 118.6
47 | CCC(C)CN1CCN(c2ccc(NC(=O)c3cccs3)cc2)CC1C (stereo not drawn) [TCMDC-134997] | 0.3581
48 | COc1ccc2nccc([C@@H](O)CN3CCC(NC(=O)/C=C/c4c[nH]c5c(C)cccc45)CC3)c2c1 [TCMDC-141000] | -6.826
49 | C[C@H](NC(=O)C1CCCC1)C(=O)Nc1ccc(-c2ccc(-c3nc4ccc(C(F)(F)F)cc4[nH]3)cc2)cc1 [TCMDC-137052] | -25.16
50 | Cc1cccc(C)c1NC1=NC(=S)N(c2cccc(Cl)c2)C12CCC(C(C)(C)C)CC2 (stereo not drawn) [TCMDC-124101] | -11.15
51 | O=C(Cn1c(CCc2cccc(F)c2F)nc(=O)c2ccccc21)N(Cc1ccc(-c2ccc(C(F)(F)F)cc2)cc1)C1CCN(C2CCSCC2)CC1 [TCMDC-136609] | 103.4
52 | COc1ccc(CNCc2cccc(-c3cccc(-c4nc5ccc(F)cc5[nH]4)c3)c2)cc1 [TCMDC-132717] | -45.78
53 | CC1(C)CNCc2cc(NC(=O)/C=C/c3ccc(Cl)cc3)ccc21 [TCMDC-141909] | 92.59
54 | CCn1cc(-c2nc(-c3cc(OC)cc(OC)c3)no2)c(=O)c2ccccc21 [TCMDC-125155] | 51.09
55 | CCCC(C)NC(=O)c1cnn(-c2ccc(C(C)(C)C)cc2)c1OCc1ccc(Br)cc1 (stereo not drawn) [TCMDC-139598] | 11.83
56 | Nc1ccc2[nH]cc(C3CCN(CC4CCN(C(=O)/C=C/c5ccc(Cl)c(Cl)c5)CC4)CC3)c2n1 [TCMDC-140061] | 100.1
57 | O=C(/C=C/c1c(Cl)cccc1Cl)NC1CCC(CN2CCC(Cc3cc4ccccc4[nH]3)CC2)CC1 (stereo not drawn) [TCMDC-140233] | 51.23
58 | FC(F)(F)c1ccc2nc(-c3ccc(-c4cccc(CN5CCN(c6ccncc6)CC5)c4)cc3)[nH]c2c1 [TCMDC-132916] | 2.402
59 | Cc1cc(N[C@@H](Cc2ccccc2)C(=O)NCCCOC(C)C)nc(NCC2CCCCC2)n1 [TCMDC-134931] | 30.55
60 | COc1cccc(C(=O)N2CCOC(CCN3CCC(c4ccccc4)CC3)(c3ccc(Cl)c(Cl)c3)C2)c1 (stereo not drawn) [TCMDC-135336] | -36.5
61 | COc1ccc(C2CC(=O)C3=C(C2)NC(C)=C(C(=O)OC2CCCC2)C3c2cccc(O)c2)cc1OC (stereo not drawn) [TCMDC-125638] | 22.13
62 | O=C(Nc1ccc2c(c1)OCO2)NC1CCN(c2ccnc(Nc3ccc(F)cc3)n2)C1 (stereo not drawn) [TCMDC-133605] | -89.44
63 | Cc1cc(Nc2ccc(C(C)(C)C)cc2)c2[nH]ncc2n1 [TCMDC-131536] | -25.63
64 | O=C(Nc1ccc(Cl)c(Cl)c1)Nc1ccccc1N1CCNCC1 [TCMDC-133727] | 92.01
65 | Cc1[nH]c2c(NCc3ccc(F)cc3)nccc2c1C [TCMDC-132310] | 15.19
66 | NC(=O)c1cccc(C(=O)Nc2cccc(-c3cccc(-c4nc5ccc(C(F)(F)F)cc5[nH]4)c3)c2)c1 [TCMDC-132199] | -28.51
